{"source": "PubChem BioAssay AID431", "about": "(Sanford-Burnham Center for Chemical Genomics, 2006)", "note": "Among all 63,000 compounds or so, about 1,100 (1.7%) were called active.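 Rule for the calls: active = compounds whose percent cytotoxicity in the single-dose primary screen, scaled between solvent and toxic-drug controls, exceeds 50; inactive = the rest.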 The list comes from a sample in which actives are over-represented; it also holds similar structures and randomly drawn compounds. Results with a measured potency or affinity are listed apart.", "data": [{"assay": "cytotoxicity in KRAS-transformed pancreatic duct cells, primary screen, cell-based, fluorescence, HTS (AID 431);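 note: 0% = DMSO solvent wells and 100% = doxorubicin-treated wells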", "conditions": "HPDE-C7K KRASV12 cells, Alamar Blue viability, 48 h; at 10 µM; stronger effect = higher value", "values": [{"smiles": "Cc1ccc2c(c1)N(CCC(=O)NCc1ccc3c(c1)OCO3)C(=O)CO2", "cytotoxicity": "-4.5% (inactive)"}, {"smiles": "CC(C)N(C(=O)CSc1nnnn1C1CCCC1)C(C)C", "cytotoxicity": "-9.6% (inactive)"}, {"smiles": "Cc1ccc(-c2nc3ccccc3o2)cc1NC(=O)c1ccc2c(c1)OCO2", "cytotoxicity": "-8.2% (inactive)"}, {"smiles": "O=C(CN1C(=O)NC2(CCCc3ccccc32)C1=O)N1CCc2ccccc2C1", "note": "(stereo unspecified)", "cytotoxicity": "-21.3% (inactive)"}, {"smiles": "Cc1onc(-c2ccccc2)c1C(=O)NCc1ccco1", "cytotoxicity": "9% (inactive)"}, {"smiles": "COc1ccccc1-c1nc(C#N)c(N2CCc3ccccc3C2)o1", "cytotoxicity": "20.5% (inactive)"}, {"smiles": "CC1CCCCN1S(=O)(=O)c1ccc2c(c1)oc(=O)n2CC(=O)O", "note": "(stereo unspecified)", "cytotoxicity": "-0.1% (inactive)"}, {"smiles": "CC1(C)CC(=O)c2cc(C(=O)N3CCN(CCO)CC3)c(=O)n(-c3ccc(Cl)cc3)c2C1", "cytotoxicity": "-8.4% (inactive)"}, {"smiles": "CCCCOc1cccc(C(=O)N(Cc2ccco2)C2CCS(=O)(=O)C2)c1", "note": "(stereo unspecified)", "cytotoxicity": "-19.4% (inactive)"}, {"smiles": "CCOC(=O)c1c(N)sn(-c2ccccc2)c1=S", "cytotoxicity": "13.3% (inactive)"}, {"smiles": "COc1cccc2c1C(=O)c1c(O)c3c(c(O)c1C2=O)C[C@@](O)(C(=O)CO)C[C@@H]3O[C@H]1C[C@H](N)[C@H](O)[C@H](C)O1", "cytotoxicity": "98.7% (active)"}, {"smiles": "Cc1cc(C)n2cc(CSc3nnnn3-c3ccccc3C)nc2n1", "cytotoxicity": "-17.4% (inactive)"}, {"smiles": "C/C(=N\\O)C(=O)C(CN1CCCCC1)CN1CCCCC1", "cytotoxicity": "-6.8% (inactive)"}, {"smiles": "CCOC(=O)c1[nH]c2c(c1C)C(=O)CC(c1ccc(OCC)c(OC)c1)C2", "note": "(stereo unspecified)", "cytotoxicity": "-1.2% (inactive)"}, {"smiles": "Clc1ccccc1Cn1nnc2c(Nc3ccccc3)ncnc21", "cytotoxicity": "-4.9% (inactive)"}, {"smiles": "CSc1ccc(Cl)c(C(=O)OCC(=O)N2CCOCC2)c1", "cytotoxicity": "-13.8% (inactive)"}, {"smiles": "Cc1ccc(S(=O)(=O)NC(=NCC(=O)O)c2ccccc2)cc1", "cytotoxicity": "5.9% (inactive)"}, {"smiles": "COc1ccccc1-c1nnc(NC(=O)c2ccc(S(=O)(=O)N(C)Cc3ccccc3)cc2)o1", "cytotoxicity": "64.9% (active)"}, {"smiles": "O=C1N=c2ccccc2=C1c1sc(=S)n(CC2CCCO2)c1O", "note": "(stereo unspecified)", "cytotoxicity": "20.6% (inactive)"}, {"smiles": "COc1cc(OC)cc(-n2nnnc2SCC(=O)N2CCCC2)c1", "cytotoxicity": "-16% (inactive)"}, {"smiles": "Cc1csc2ncc(C(=O)NCc3ccccn3)c(=O)n12", "cytotoxicity": "-11.8% (inactive)"}, {"smiles": "CC(=O)NCCSC(=O)c1ccc(F)cc1", "cytotoxicity": "-2.7% (inactive)"}, {"smiles": "COc1ccccc1-c1cc(C(F)(F)F)nc(N2CCCC2)n1", "cytotoxicity": "-16.5% (inactive)"}, {"smiles": "Cc1nc2c(-c3ccccc3)c(C)nn2c(C)c1CCC(=O)N1CCOCC1", "cytotoxicity": "-17% (inactive)"}, {"smiles": "Cc1ccc(/C=c2\\sc3nc(-c4ccccc4Br)nn3c2=O)o1", "cytotoxicity": "8.5% (inactive)"}, {"smiles": "O=C(O)C1C2C=CC3(CN(Cc4ccncc4)C(=O)C13)O2", "note": "(stereo unspecified)", "cytotoxicity": "-2.7% (inactive)"}]}]}
